The record followed here is PubChem BioAssay (NCI).

Each structure is given as a SMILES string. About 83,000 compounds went through this panel and 20% of them were active in at least one assay; those are over-represented in the sample as a whole.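 Testing used 96-well plates and a 48-hour single-concentration exposure. Example: -40 means 40% of the starting cells died.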 A number with no mark means an inactive call. The source made the active and inactive calls. The calls were made as follows: active = growth percent below 10; inactive = the rest.

In this experiment the test system is SR leukemia. The experiment can be described thus: NCI-60 one-dose screen, 48 h (100 = growth as untreated, 0 = no growth, -100 = all killed). Particulars: 10 µM unless noted.
For the compound `Cc1ccc2c(C3C(C#N)=C(N)Oc4cc5ccccc5cc43)cc(=O)oc2c1` (stereo not drawn), the growth was 16.9%.

With `Oc1ccc(Cl)cc1Sc1cc(Cl)ccc1O`, the growth was 90.4%.

Regarding `CCc1cccc(-c2ccccc2)c1`, the growth is 52.4%. As to `CCCCNc1cc(C(=O)O)cc(S(N)(=O)=O)c1Oc1ccccc1`, the growth was 104%.

Turning to `CC(C)Cn1cnc2c3ccccc3nc(NCn3nc(-c4cc(Cl)cc(Cl)c4Cl)oc3=S)c21`, the growth was 25.5%.

Regarding `Cc1ccc(-c2nc3c(N=Nc4ccc(S(N)(=O)=O)cc4)c(N)nn3c(N)c2C#N)cc1`, the growth was 28.9%.

In the case of `O=C(C[n+]1ccccc1Cl)c1ccc2c(c1)CCCC2`, the growth was 59.8%. Under `CCN(CC)c1ccc(C2CC(c3cc(OC)c(OC)c(OC)c3)=NN2)cc1` (stereo not drawn) stands -10.8% (active).

For `COC(=O)CCCNS(=O)(=O)c1cc(C(=O)Nc2ccc(NC(=O)c3cc(S(=O)(=O)NCCCC(=O)OC)c(O)c(O)c3O)cc2)c(O)c(O)c1O`, the growth was 70.4%.

With `CC(NCCC(c1ccccc1)c1ccccc1)c1ccccc1` (stereo not drawn), the growth was -35.6% (active). Under `CC/C(=C(\CC)c1ccc(OCCN(CC)CC)cc1)c1ccc(OCCN(CC)CC)cc1` stands -8.6% (active); under `Cc1ccc(N(CC2=NCCN2)c2cccc(O)c2)cc1`, 95.3%. Under `COc1ccc(C[C@H](N)C(=O)N[C@@H]2[C@@H](CO)OC(n3cnc4c(N(C)C)ncnc43)[C@@H]2O)cc1` (stereo partly drawn) stands -37.7% (active); under `CC1=C2C(=C[C@@](C)(CO)[C@@H]2OC(=O)N(C)CCN(C)C(=O)OC(C)(C)C)C(=O)[C@](C)(O)C12CC2`, 50.6%.

Turning to `CC1CCc2cc(F)cc3c(=O)c(C(=O)O)cn1c23` (stereo not drawn), the growth is 95.4%. In the case of `OCCOCC(F)(F)F`, the growth is 78.7%. As for `CN(C)CC/C=C1\c2ccccc2Sc2ccc(Cl)cc21`, the figure is 62%; as for `O=C(COc1ccc(Cl)cc1)N1CCN(Cc2ccc3c(c2)OCO3)CC1`, 97.8%; as for `COc1cc(NS(=O)(=O)c2ccc(N)cc2)ncn1`, 97.2%. As for `COC(OC)C1(c2ccccc2)NC(=O)NC1=O` (stereo not drawn), the figure is 74.8%; as for `CC(=O)Nc1ccc(OC(=O)c2ccccc2O)cc1`, 96.9%; as for `COc1cccc(C2CC(c3cc(OC)c(OC)c(OC)c3)=NN2)c1` (stereo not drawn), 9.95% (active).

Take `COc1cc(C(=O)N2CCN(C(=O)c3cc(OC)c(OCc4ccccc4)cc3N)CC2)c(N)cc1OCc1ccccc1`: the growth is 81.2%. As to `COc1cc2c(cc1OCCCCC(=O)Nc1ccc(-c3nc4ccccc4s3)cc1)N=C[C@@H]1CCCN1C2=O`, the growth is -55.4% (active). Under `C=C1C(=O)O[C@H]2[C@H]1CC/C(COC(=O)c1cccc3ccccc13)=C\CC[C@@]1(C)O[C@@H]21` stands -31.4% (active); under `COc1ccccc1S(=O)(=O)Nc1ccc2c3c(cc(-c4ccoc4)nc13)C(=O)N2C`, 59.2%. Under `C=C1c2c(Cl)ccc(O)c2C(O)=C2C(=O)[C@]3(O)C(O)=C(C(N)=O)C(=O)[C@@H](N(C)C)[C@@H]3[C@@H](O)[C@H]12` stands -8.97% (active); under `CN1C(=O)C2(SCC(C(=O)NCC(=O)OC(C)(C)C)N2C(=O)C2CCCCC2)c2ccccc21` (stereo not drawn), 110%; under `COc1ccc(/C=C/C(=O)c2ccc(-n3cc(CN4CCN(c5cc6c(cc5F)c(=O)c(C(=O)O)cn6C5CC5)CC4)nn3)cc2)cc1OC`, -12.4% (active). Under `O=C(Nc1ccc(Cl)c(Cl)c1)Nc1ccc(Cl)c([N+](=O)[O-])c1` stands -25.2% (active); under `Cc1cc[n+](CCCC[n+]2ccc(C)cc2)cc1`, 97.3%. `COc1cc2ncnc(Oc3ccc(NC(=O)Nc4ccc(C5(C#N)CCCC5)cc4)c4ccccc34)c2cc1OC`: the growth was 70.3%. As for `COC(=O)Nc1nc2ccc(Sc3ccccc3)cc2[nH]1`, the figure is 14.5%.
